From PubChem
Mdm2-MdmX inh – disrupts the human Mdm2-MdmX interaction. AID 485346. SaOS-2 split-luciferase Mdm2/MdmX complementation, luminescence. actives 3% (n = 330,000). inhibition, % at 8 µM;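 active = inhibition of at least 50% at 8 µM in the primary screen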
Target sequence (O15151 whole entry, looked up): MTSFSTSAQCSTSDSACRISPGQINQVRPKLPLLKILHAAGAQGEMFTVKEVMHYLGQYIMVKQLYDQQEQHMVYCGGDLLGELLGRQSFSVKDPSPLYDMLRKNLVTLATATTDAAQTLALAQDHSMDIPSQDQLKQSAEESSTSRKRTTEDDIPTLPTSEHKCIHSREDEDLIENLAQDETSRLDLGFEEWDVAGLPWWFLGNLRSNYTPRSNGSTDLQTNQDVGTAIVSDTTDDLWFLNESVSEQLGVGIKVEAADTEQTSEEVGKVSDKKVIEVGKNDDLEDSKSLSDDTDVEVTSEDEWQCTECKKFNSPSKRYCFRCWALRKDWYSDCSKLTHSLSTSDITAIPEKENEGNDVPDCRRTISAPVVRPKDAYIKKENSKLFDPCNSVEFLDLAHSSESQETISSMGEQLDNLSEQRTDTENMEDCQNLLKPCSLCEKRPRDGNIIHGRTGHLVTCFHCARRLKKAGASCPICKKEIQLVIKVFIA
Target sequence (Q00987 whole entry, looked up): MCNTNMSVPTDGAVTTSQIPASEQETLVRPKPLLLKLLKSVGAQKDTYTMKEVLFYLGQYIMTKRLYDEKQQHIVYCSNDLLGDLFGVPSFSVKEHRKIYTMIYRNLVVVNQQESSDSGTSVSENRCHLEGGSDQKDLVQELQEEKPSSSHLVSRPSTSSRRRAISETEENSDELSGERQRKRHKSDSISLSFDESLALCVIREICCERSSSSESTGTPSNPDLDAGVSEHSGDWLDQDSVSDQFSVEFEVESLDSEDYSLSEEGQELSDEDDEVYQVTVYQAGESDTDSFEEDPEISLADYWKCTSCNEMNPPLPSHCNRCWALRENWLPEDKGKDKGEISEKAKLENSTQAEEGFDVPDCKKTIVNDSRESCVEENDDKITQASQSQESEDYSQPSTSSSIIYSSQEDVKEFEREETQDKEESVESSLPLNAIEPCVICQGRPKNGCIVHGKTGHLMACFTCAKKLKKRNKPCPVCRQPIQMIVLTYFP
Gli-Sufu block – Gli-Sufu pathway antagonism. Sufu-KO-LIGHT fibroblasts, Gli luciferase reporter luminescence. inhibition, % at 5 µM. actives 0.74% (n = 340,000). AID 588413;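 active = inhibition above about 55%, limit read from the data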
CSC inhib – blocks cancer stem cells | inhibition, % at 7.5 µM | cancer stem cell-like cells viability, luminescence | AID 2717 | actives 1.1% (n = 300,000); in the data active = inhibition above about 75%; tested in HMLE shEcad cells
Jurkat NFkB inh – inhibitors of the PMA/ionomycin-induced NF-kB reporter in Jurkat cells; PMA/ionomycin-induced NF-kB luciferase reporter, luminescence; inhibition, % at 4 µM; actives 0.53% (n = 330,000); AID 435003; in the data active = inhibition above about 50%
697 NFkB inh – lowers PMA/ionomycin-induced NF-kB signal in 697 B cells. 697 B-cell NF-kB luciferase reporter, 16 h. actives 0.33% (n = 330,000). inhibition, % at 4 µM; in the data active = inhibition above about 35%
Beta cell apopt – blocks beta cell apoptosis; INS-1E cytokine-induced death, ATP luminescence, 48 h; percent of positive-control rescue, neutral wells zero; protection from apoptosis, % (concentration not given with the values); actives 0.8% (n = 300,000); AID 435005;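 active = Every replicate reaches about 75%, or at least half do and their mean reaches it too, limit read from the data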;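 note: higher means more ATP so stronger rescue from cytokine killing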
Hits are given with their value; - = inactive; . = not tested or not shown. Hits are enriched below; roughly 4.5% of the tested compounds scored in any of these assays.

SMILES	Mdm2-MdmX inh	Gli-Sufu block	CSC inhib	Jurkat NFkB inh	697 NFkB inh	Beta cell apopt
C=CCN1C(=O)N/C(=C/c2ccc(N3CCOCC3)o2)C1=O	-	.	-	-	-	109
CC(=O)Nc1cccc(-c2cn3ccc(C)cc3n2)c1	-	-	-	-	-	-
CC(CCN1CCC(n2nccc2NC(=O)c2ccccc2Cl)CC1)c1ccccc1 (centres undefined)	-	-	-	-	-	-
CCOC(=O)c1c(NC(=O)c2nn(CC)cc2Br)sc2c1CCCCC2	-	-	84.6	-	-	-
O=c1c(Cl)c(NCc2ccccc2)cnn1C12CC3CC(CC(C3)C1)C2	-	-	77	-	-	-
CCOC(=O)N1CCN(C(=O)CSCC(=O)Nc2nc(-c3ccc(OC)cc3)cs2)CC1	-	-	-	-	-	-
Cc1cc(C(=O)OCC(=O)N2CCC(C)CC2)c2ccccc2n1	-	-	-	-	-	-
COc1ccc2nc(-n3c(O)c(C4=c5ccccc5=NC4=O)[nH]c3=S)sc2c1	.	-	110.8	.	.	-
COC(=O)c1ccccc1NCc1cc(=O)oc2cc(O)c(O)cc12	-	-	92	-	-	-
N#CCc1nn(Cc2ccc(F)cc2)c(=O)c2ccccc12	-	-	-	-	-	-
O=C(COC(=O)Cc1n[nH]c(=O)c2ccccc12)Nc1ccc(Cl)cn1	-	-	-	-	-	-
Cc1ccccc1C(=O)NNC(=O)C(=O)N1CCCCC1	-	-	-	-	-	-
COc1cc(/C=C(/C#N)c2ccccc2F)ccc1OCc1ccccc1	-	-	116	-	-	-
CC1(C)CC2CC(C)(CN2C(=O)c2cc(-c3ccc(O)cc3)on2)C1 (centres undefined)	-	-	86.5	-	-	-
CC(C)NC(=O)C(c1ccc(F)cc1)N(C(=O)CCC(=O)Nc1ccccn1)c1cccc(F)c1 (centres undefined)	-	-	-	-	-	-
O=C(Nc1ccc2c(c1)OCO2)c1ccc(COc2ccc3c(c2)CCC3)o1	-	-	86.1	-	-	-
COc1ccc(C(=O)N(C)CC2CCN(CCc3cccc(C(F)(F)F)c3)CC2)cc1C	-	-	-	-	-	-
Cc1nc(N2CCN(C(=O)c3ccco3)CC2)c2c3c(sc2n1)CC(C)CC3 (centres undefined)	-	79	-	-	-	80
Cc1ccc(N(C(=O)c2snc(C(N)=O)c2N)C(C(=O)NC2CCCC2)c2ccncc2)cc1 (centres undefined)	-	-	-	-	-	-
CC1CCN(CC(=O)n2c3c(c4ccccc42)CCCC3)CC1	-	-	.	-	-	.
CCN1/C(=C/c2sc(-c3ccccc3C)c[n+]2C)Sc2ccccc21	.	90	.	.	.	.
Nc1c(C(=O)Nc2ccc3c(c2)OCCO3)nnn1Cc1ccccc1Cl	-	-	-	-	-	93
Cc1cccc(-n2ncc3c2CCCC3NC(=O)CCN2Cc3ccccc3C2=O)c1C (centres undefined)	-	-	-	-	-	-
O=C(Nc1ccc(F)c(Cl)c1)N1CCCCCC1	-	-	-	-	-	-
S=C(Sc1ccc(Cl)cc1)Sc1ccc(Cl)cc1	-	.	77	-	-	-
SMILES	Mdm2-MdmX inh	Gli-Sufu block	CSC inhib	Jurkat NFkB inh	697 NFkB inh	Beta cell apopt
CC(NC(=O)c1cc2c(s1)CS(=O)(=O)C2)c1ccccc1 (centres undefined)	-	-	-	-	-	-
Cc1ccc(-c2n[nH]c(=S)n2/N=C/c2c(C)nn(-c3ccccc3)c2C)cc1	-	-	-	-	-	-
O=[N+]([O-])c1cccnc1N/N=C/c1ccccc1O	-	-	-	-	-	110
CCCN=C(C)c1c(-c2ccccc2)[nH]n(-c2nc3ccccc3s2)c1=O	-	-	-	-	-	-
Cn1nc2c3cc(F)ccc3n(Cc3ccc(F)cc3)cc-2c1=O	-	-	-	-	-	-
CCCCCCc1ccc(N2C[C@H](Cc3ccccc3)[C@@H](CC(=O)Nc3ccccc3)C2=O)cc1	-	-	-	-	-	103.9
COc1c(OC(C)=O)ccc(/C=C/c2ccc3cccc(OCc4ccccc4)c3n2)c1[N+](=O)[O-]	-	-	87	-	-	-
CC(C)[C@H](N)C(=O)N1CCC(C(=O)N[C@@H](Cc2ccccc2)C(=O)NCc2ccc(F)cc2)CC1	-	-	-	-	-	-
CCOc1ccc(NCCC(O)c2ccc(F)cc2)cc1 (centres undefined)	-	-	-	-	-	-
CCCCCCc1ccc(N2C[C@H](Cc3ccccc3)[C@@H](CC(=O)NCc3ccc(OC)cc3)C2=O)cc1	-	-	-	-	-	99.8
O=C(N=Nc1c(O)n(Cc2ccccc2)c2ccccc12)c1cc2ccccc2cc1O	.	-	-	.	.	83.8
O=C(c1cccc(Br)c1)c1coc2ccc(O)cc12	-	-	91	-	-	-
FC(F)Sc1ccc(N=C2NN=C(c3ccc4c(c3)OCCO4)CS2)cc1	-	-	-	-	-	101
CCOC(=O)N1CCN(C(=O)CSCC(=O)Nc2nc(-c3ccc(-c4ccccc4)cc3)cs2)CC1	-	-	-	-	-	89
CCOC(=O)c1ccc(NC(=O)c2nc(SC)ncc2Cl)cc1	-	-	-	-	-	-
c1ccc(N(c2ccccc2)c2nc(N3CCCC3)nc(-n3ccnc3)n2)cc1	-	-	101	-	-	-
COc1ccc(CC(O)COS(N)(=O)=O)cc1 (centres undefined)	-	-	-	-	-	.
O=C(/C=C/c1cccs1)Nc1cccc(NC(=O)/C=C/c2cccs2)n1	-	-	-	-	-	-
O=C(Nc1ccccc1N1CCCCC1)c1ccc(Cl)c([N+](=O)[O-])c1	-	-	80	-	-	-
O=[N+]([O-])c1ccc(O)c(/C=N/Nc2ccccn2)c1	.	72	118	.	.	105
CCCc1cc(-c2[nH]ncc2-c2ccc3c(c2)OCCCO3)c(O)cc1O	-	-	95	-	-	-
COc1ccc(S(=O)(=O)N2CCN(c3ccccc3OC)CC2)cc1C(=O)N1CCCCC1	-	-	-	-	-	-
Cc1ccccc1NC(=O)/C=C/c1ccc([N+](=O)[O-])s1	.	79	98	.	.	120
COc1ccc(/C=C2/C(=O)N(c3nc4ccccc4s3)N=C2CSc2ccc(Cl)cc2)cc1	-	-	92	-	-	-
COc1cccc(C(=O)N2CCN(C(=O)COc3ccc4ccccc4c3)CC2)c1	-	-	-	-	-	-
SMILES	Mdm2-MdmX inh	Gli-Sufu block	CSC inhib	Jurkat NFkB inh	697 NFkB inh	Beta cell apopt
O=C(NNC(=O)c1cc(Cl)nc2ccccc12)c1ccccc1F	-	-	-	-	-	.
Cn1cc(/C=C/c2cc[n+](C)cc2)c2cc(Cl)ccc21	.	-	-	.	.	95
Cc1nc(Nc2ccc(S(=O)(=O)N3CCCCC3C)cc2)c2nnn(Cc3ccccc3)c2n1 (centres undefined)	-	-	-	-	-	76
COc1ccc([C@@H]2CC=C(C(=O)O)[C@H](c3ccc(Cl)cc3)N2S(=O)(=O)c2ccc(C)cc2)cc1OC	-	-	-	-	-	-
O=S(=O)(Nc1cc2nc3ccccc3nc2n1Cc1ccccc1)c1ccc(Cl)cc1	.	-	112	.	.	-
CCC1CSC(Nc2ccc(C(=O)/C=C/c3cccc(C)c3)cc2)=N1 (centres undefined)	-	-	87.5	-	-	-
C[C@]12c3[nH]c4ccc(Cl)cc4c3CCN1C(=O)[C@@H](CC(=O)NCCc1ccccn1)C[C@@H]2C(=O)N1CCCCC1	-	-	.	.	-	.
O=C(NC1CCCCC1)C(c1cccnc1)N(C(=O)CCl)c1ccc(F)cc1 (centres undefined)	.	-	99.3	.	.	-
